Screening data deposited in PubChem BioAssay by several laboratories.
MazF activator = MazEF (E. coli) toxin RNase activation; P0AE70; FAM/BHQ RNA-DNA oligo cleavage fluorescence, 5 h; activation, % at 20 µM; 350,000 tested, 0.32% active; AID 504720; in the data active = activation above about 50%
Target sequence (P0AE70 whole entry, looked up): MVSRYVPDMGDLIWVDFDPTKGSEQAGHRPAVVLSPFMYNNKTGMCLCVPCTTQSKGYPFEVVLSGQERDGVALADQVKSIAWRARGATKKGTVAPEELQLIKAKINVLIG
BoNT F protease = inhibitors of Botulinum neurotoxin F light chain protease; Multiplex microsphere protease cleavage assay, flow cytometry; inhibition, % at 10 µM; 360,000 tested, 0.22% active; AID 588497; in the data active = inhibition above about 35%, passing the limit was not always enough; inconclusive = no clear call, values can overlap the other calls
Bead autofluor = flagged as autofluorescent in microsphere protease counterscreen; AID 624483; compound autofluorescence counterscreen, microsphere flow cytometry; stronger effect = higher value; fluorescence intensity (concentration not given with the values); 360,000 tested, 3.1% active; in the data active = fluorescence intensity above about 16000; inconclusive = no clear call, values can overlap the other calls
Anthrax LF inh2 = blocks Bacillus anthracis lethal factor protease. 360,000 tested, 0.12% active. multiplex microsphere protease cleavage assay, LF. P15917. inhibition, % at 10 µM
PriA SSB inh = K. pneumoniae PriA-SSBct interaction inhibition; AlphaScreen SSBct-PriA binding, biotinylated peptide; inhibition, % at 33 µM; 430,000 tested, 0.6% active; AID 1272365; in the data active = inhibition mostly above about 37%, no sharp cut-off; inactive = mostly below about 20%
BoNT A protease = inhibitors of Botulinum neurotoxin A light chain protease; inhibition, % at 10 µM; AID 588499; 360,000 tested, 0.17% active; multiplex microsphere protease substrate cleavage, flow cytometry
Each line names hits and unclear results; the compound was inactive in the other large screens. A selection: hits, their analogues and other compounds. The true share with any hit is near 3.3%. Cut-off read from the data, not from the text of the source, unless noted: active = inhibition above about 30%; inconclusive = no clear call, values can overlap the other calls; inactive = below that.

CN=c1scc(-c2ccc(OC)cc2)n1/N=C(\C)c1cccnc1	none (no result: PriA SSB inh)
O=C(Nc1cccc(-c2nc3ccccc3[nH]2)c1)c1ccc(Oc2ccc(C(=O)Nc3cccc(-c4nc5ccccc5[nH]4)c3)cc2)cc1	none (no result: MazF activator, BoNT F protease, Bead autofluor, Anthrax LF inh2, BoNT A protease)
O=C1OC(Nc2ccc(Br)cc2F)c2ccccc21 (configuration not stated)	none
N#CCO/N=C(\c1ccccc1)c1ccncc1	Bead autofluor 16207, BoNT A protease inconclusive (no result: PriA SSB inh)
Cc1cc2cc(C(c3nnnn3Cc3ccco3)N3CCc4ccccc43)c(=O)[nH]c2cc1C (configuration not stated)	MazF activator 79
COc1cccc(-c2nc3ccc(O)cc3c(=O)o2)c1	Bead autofluor 23859, BoNT A protease inconclusive
O=C(NCc1csc(-c2ccccc2)n1)c1ncc(-c2ccccc2)o1	none (no result: MazF activator, BoNT F protease, Bead autofluor, Anthrax LF inh2, BoNT A protease)
CCN1CCN(C(c2cccs2)C(C)NC(=O)CC(C)C)CC1 (configuration not stated)	none
COc1ccc(CCNC(=O)CSCc2n[nH]c(=O)[nH]2)cc1OC	Bead autofluor 20702, BoNT A protease inconclusive
Cc1sc2ncnc(SCC(=O)c3cccs3)c2c1C	Bead autofluor 16770
COc1cc(C(=O)Oc2ccccc2)ccc1OCc1c(C)noc1C	none
CC(C)(C)OC(=O)N1CCCC1C(=O)N1CCCC1C(=O)N1CCCC1C(=O)O (configuration not stated)	none
O=C(O)c1ccc(CSc2nnc(COc3ccccc3)o2)cc1	none
CCn1c(COc2ccccc2)nnc1SCC(=O)CC(=O)Nc1ccccc1OC	Bead autofluor 21864
CCCCSc1nc(NCc2ccco2)c2c3c(sc2n1)COC(C)(C)C3	Bead autofluor 16223
O=S(=O)(c1cccnc1)N1CCN(c2ccc(-c3ccc(Cl)cc3)nn2)CC1	none (no result: MazF activator, BoNT F protease, Bead autofluor, Anthrax LF inh2, BoNT A protease)
CC(NS(=O)(=O)c1ccc(F)cc1)C(c1cccs1)N1CCN(C)CC1 (configuration not stated)	Bead autofluor 24274
CCOC(=O)C1CCCN(Cc2c(F)cccc2Cl)C1 (configuration not stated)	Bead autofluor 20111
CO/N=C(\c1ccccc1)c1cccnc1	BoNT F protease 55.8 (no result: PriA SSB inh)
Cc1ccc(-n2c(C)cc(/C=N/NC(=O)c3ccncc3)c2C)c(C)c1	Bead autofluor 22871 (no result: PriA SSB inh)
Cc1nnc(SCC(=O)NCCN2C(=O)CSC2=O)n1-c1ccccc1	none
CCS(=O)(=O)N1Cc2ccccc2CC1C(=O)Nc1ccc(F)cc1 (configuration not stated)	none
Cc1cc2ccccc2n1CCNC(=O)c1cccs1	BoNT A protease 78.7
C=CCn1c(SCC(=O)NCC2CCCO2)nc2scc(-c3ccco3)c2c1=O (configuration not stated)	Bead autofluor 22083, BoNT A protease inconclusive
Cn1c(=O)c2c(nc(CN3CCN(C(c4ccccc4)c4ccccc4)CC3)n2CC(N)=O)n(C)c1=O	Bead autofluor 21667
Cc1ccc(N2C[C@@H](NC(=O)N3CCN(c4ccccc4F)CC3)CC2=O)cc1C	none (no result: MazF activator, BoNT F protease, Bead autofluor, Anthrax LF inh2, BoNT A protease)
COc1ccc(CCNC(=O)Cc2cc(=O)[nH]c(SCc3ccccc3F)n2)cc1	none (no result: MazF activator, BoNT F protease, Bead autofluor, Anthrax LF inh2, BoNT A protease)
CCOC(=O)N1CCC(NC(=O)c2cccn3c(=O)c4cc(Br)ccc4nc23)CC1	Bead autofluor 18434
CCCCC(=O)Nc1cccc(NC(=O)c2ccc(Br)cc2)c1	Bead autofluor 24448
COc1ccc2nc(-n3nc(C)cc3NC(=O)c3cc(C)no3)sc2c1	none (no result: MazF activator, BoNT F protease, Bead autofluor, Anthrax LF inh2, BoNT A protease)
O=C(NCc1cccc(C(F)(F)F)c1)C1CCCN(c2ncccn2)C1 (configuration not stated)	Bead autofluor 22625, BoNT A protease inconclusive
COc1cccc(NC(=O)c2ccc(-c3ccc([N+](=O)[O-])cc3)o2)c1	MazF activator 276
COc1ccc(CCNC(=O)CSc2nc3cc(Cl)ccc3o2)cc1OC	none
Cc1cc(/C=N/NC(=O)c2ccncc2)c(C)n1-c1ccccc1	none (no result: PriA SSB inh)
O=C(Nc1ccc(F)cc1)N1CCN(c2nc3ccccc3s2)CC1	none
COc1ccc(CCNC(=O)C2CCN(S(=O)(=O)N3CCCCCC3)CC2)cc1OC	Bead autofluor 22454
CCOc1ccc(C2C(C#N)=C(N)SC(N)=C2C#N)cc1OCC	none
COc1ccc(N(CC(=O)Nc2ccc(F)c(Cl)c2)S(=O)(=O)c2c(C)noc2C)cc1	Bead autofluor 16336
O=C(OCc1ccccc1Cl)c1cccnc1Cl	Bead autofluor 21281
O=S(=O)(c1ccc(S(=O)(=O)N(Cc2ccccc2)Cc2ccco2)cc1)N1CCCC1	Bead autofluor 16963
COc1ccccc1C1=NOC(COc2ccc3c(C)cc(=O)oc3c2)C1 (configuration not stated)	BoNT F protease 43.7, Anthrax LF inh2 inconclusive
